Source: PubChem BioAssay AID686978 (National Center for Advancing Translational Sciences (NCATS), 2013)
Among all 420,000 compounds or so, about 64,000 (15%) were called active. About 27% were inconclusive and are not listed. Not all results are given here. Values without a mark were called inactive. The call rests on the fitted dose curve; in most records, active means well fitted inhibition curve with a large enough effect; inconclusive means small, poorly fitted or top-dose-only effect; inactive means flat fitted curve, though single readings scatter. Peptide text beside a SMILES is read from it.

Assay: qHTS for Inhibitors of human tyrosyl-DNA phosphodiesterase 1 (TDP1): qHTS in cells in absence of CPT; further: nearly all actives have a fitted effect of over 55% in size
Conditions: DT40 Tdp1-/- hTDP1 cells, no CPT, ATP luminescence, 48 h; activity change, negative = growth inhibition: at 46.2 µM (top of the series)
In short: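 Chicken DT40 Tdp1-/- cells complemented with human TDP1, screened without camptothecin (DMSO vehicle only), 400 cells/well. Compounds pin-transferred, cells incubated at 37 °C for at least 48 hr. Growth read as ATP-dependent luminescence (CellTiter-Glo, 30 min at RT).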
On the % scale 0 is the no-effect control and ±100 the full control effect; potency means the concentration at half of the fitted maximal effect.

Question: Which “activity change, negative = growth inhibition” value does the source give for `Cc1ccc(C)c(N2C(=O)CS/C2=N\NC(=O)c2ccccc2Cl)c1` here?
Answer: Its value is 18.4%.

Question: For `Cc1nc(SCC(=O)NC2CCCC2)[nH]c(=O)c1C`, which “activity change, negative = growth inhibition” value is on record?
Answer: The value was -0.993%.

Question: Which “activity change, negative = growth inhibition” value does the source give for `O=C(Cc1ccccc1)NNC(=O)C1CCN(c2ncccn2)CC1` here?
Answer: Its value is -26.3%.

Question: For `CCCCC1S/C(=N/N=C/c2cccs2)NC1=O` (stereo unspecified), which Potency is on record?
Answer: The Potency was 18.4 µM (active).

Question: Which Potency does the source give for `CCCn1c(=N)n(CC(=O)c2ccc(Cl)c(Cl)c2)c2ccccc21` here?
Answer: The Potency was 11.6 µM (active).

Question: With `Cc1cccc(NC(=O)CCn2c(=O)oc3ccccc32)c1` as the compound, how does the “activity change, negative = growth inhibition” value read?
Answer: The value was 5.57%.

Question: Which “activity change, negative = growth inhibition” value does the source give for `CC(C)Cc1nnc(NC(=O)CCc2ccccc2)s1` here?
Answer: The value was -6.82%.

Question: Which “activity change, negative = growth inhibition” value does the source give for `O=C(COc1ccc(S(=O)(=O)N2CCOCC2)cc1Cl)N1CCOCC1` here?
Answer: Its value is -24.9%.

Question: Which “activity change, negative = growth inhibition” value does the source give for `CCOC(=O)CSc1nncc2ccc(OC)c(OC)c12` here?
Answer: Its value is -14.7%.

Question: For `O=C(NCc1nnnn1-c1ccc(Cl)cc1)c1ccc2c(c1)OCO2`, which “activity change, negative = growth inhibition” value is on record?
Answer: Its value is -16%.

Question: For `CN1CCN(C(CNC(=O)c2ccccc2F)c2ccc3c(c2)OCO3)CC1` (stereo unspecified), which “activity change, negative = growth inhibition” value is on record?
Answer: Its value is 3.73%.

Question: For `O=S1(=O)CCO[C@H]2Cc3ccccc3[C@H]2N1Cc1ccccc1`, which “activity change, negative = growth inhibition” value is on record?
Answer: Its value is -21.9%.

Question: With `Cc1cc(C)cc(OCC(=O)Nc2nc3ccc([N+](=O)[O-])cc3s2)c1` as the compound, how does the “activity change, negative = growth inhibition” value read?
Answer: The value was -24.8%.

Question: With `CN1CCN(C(=O)/C(=C\c2cccs2)NC(=O)c2cccs2)CC1` as the compound, how does the “activity change, negative = growth inhibition” value read?
Answer: Its value is -7.36%.

Question: With `CC1(C)OC(=O)C(=CSc2ccc(C(C)(C)C)cc2)C(=O)O1` as the compound, how does the “activity change, negative = growth inhibition” value read?
Answer: The value was -13.5%.

Question: Which “activity change, negative = growth inhibition” value does the source give for `CCOC(=O)Cc1ccc(NC(=O)Nc2c[nH]c(=O)[nH]c2=O)cc1` here?
Answer: The value was 0.46%.

Question: Which “activity change, negative = growth inhibition” value does the source give for `Cc1ccc(NC(=O)c2nc[nH]c2C(=O)N2CCCCC2)c(C(=O)c2ccccc2)c1` here?
Answer: The value was -29.3%.

Question: Which Potency does the source give for `CNC(=S)N/N=C/c1ccc(N2CCOCC2)s1` here?
Answer: The Potency was 3.26 µM (active).

Question: For `COC(=O)/C=C/C(=O)NCc1ccco1`, which “activity change, negative = growth inhibition” value is on record?
Answer: Its value is -5.88%.

Question: Which Potency does the source give for `CCN1C(=O)/C(=C\N2CCN(c3cccc(Cl)c3)CC2)SC1=S` here?
Answer: The Potency was 16.4 µM (active).

Question: Which “activity change, negative = growth inhibition” value does the source give for `COc1ccc(NC(=O)c2cc(=O)[nH]c3ccccc23)cc1S(=O)(=O)N1CCOCC1` here?
Answer: The value was 8.13%.

Question: With `CC(C)Nc1nnc(SC(C)C(=O)N(C)C2CCCCC2)s1` (stereo unspecified) as the compound, how does the “activity change, negative = growth inhibition” value read?
Answer: The value was -20.8%.

Question: With `CC(=O)NC(C(=O)NCC(N)=O)C(C)C` (stereo unspecified) (HELM PEPTIDE1{[ac].[CC(C)C(N[*:1])C(=O)[*:2]].G.[am]}$$$$V2.0) as the compound, how does the “activity change, negative = growth inhibition” value read?
Answer: The value was -3.83%.

Question: For `O=C(CCN1C(=O)c2ccncc2C1=O)Nc1cc(F)ccc1F`, which “activity change, negative = growth inhibition” value is on record?
Answer: The value was 2.57%.

Question: Which “activity change, negative = growth inhibition” value does the source give for `Cc1ccccc1NC(=O)CCNS(=O)(=O)c1ccc2[nH]c(=O)oc2c1` here?
Answer: Its value is -1.56%.

Question: For `COCC(C)n1c(SCc2ccc(C(=O)OC)o2)nc2ccccc2c1=O` (stereo unspecified), which Potency is on record?
Answer: Its Potency is 8.2 µM (active).

Question: Which “activity change, negative = growth inhibition” value does the source give for `CC(CNC(=O)c1ccc(N)cc1)NC(=O)c1ccc(N)cc1` (stereo unspecified) here?
Answer: The value was -21%.

Question: With `Cc1ccc(NC(=O)Cc2ccc(NC(=O)N3CCCCc4ccccc43)cc2)cc1` as the compound, how does the Potency read?
Answer: Its Potency is 23.1 µM (active).

Question: Which “activity change, negative = growth inhibition” value does the source give for `CCC(C(=O)NC1CCCC1)N(C(=O)Cn1nnc(-c2ccc(C)o2)n1)c1ccc(OC)c(OC)c1` (stereo unspecified) here?
Answer: The value was -8.18%.

Question: For `O=C(NNC(=O)c1cc(-c2ccccc2Cl)nc2ccccc12)c1csc(N2CCOCC2)n1`, which “activity change, negative = growth inhibition” value is on record?
Answer: The value was -11.1%.

Question: With `O=C(CSc1ncn[nH]1)NCc1ccc2c(c1)OCO2` as the compound, how does the “activity change, negative = growth inhibition” value read?
Answer: Its value is 7.22%.

Question: With `COc1ccccc1C(=O)NN1C(=O)C2C3C=CC(O3)C2C1=O` (stereo unspecified) as the compound, how does the “activity change, negative = growth inhibition” value read?
Answer: The value was -5.17%.

Question: Which “activity change, negative = growth inhibition” value does the source give for `CCCn1c(SCC(N)=O)nnc1C(C)C` here?
Answer: The value was -8.78%.

Question: With `CCC(=O)N1CCc2cc(S(=O)(=O)NC(Cc3ccccc3)C(=O)NCc3ccc(C)cc3)ccc21` (stereo unspecified) as the compound, how does the “activity change, negative = growth inhibition” value read?
Answer: The value was 1.68%.

Question: Which Potency does the source give for `Cc1cccc(N(Cc2ccccc2)C(=O)c2cc(S(=O)(=O)N3CCOCC3)ccc2F)c1` here?
Answer: Its Potency is 18.4 µM (active).

Question: Which “activity change, negative = growth inhibition” value does the source give for `CCN1CCN(C(C(=O)NC2CCCC2)c2cc3c(cc2[N+](=O)[O-])OCO3)CC1` (stereo unspecified) here?
Answer: The value was 6.31%.

Question: With `O=c1c2cc([N+](=O)[O-])ccc2nc2n1CCC2` as the compound, how does the “activity change, negative = growth inhibition” value read?
Answer: The value was -13.8%.

Question: With `COc1cc2c(cc1OC)CN(C(=O)c1cc(=O)c3ccccc3o1)CC2` as the compound, how does the Potency read?
Answer: Its Potency is 3.26 µM (active).

Question: With `Cc1nnc(N/N=C/c2ccccn2)[nH]c1=O` as the compound, how does the Potency read?
Answer: Its Potency is 2.91 µM (active).

Question: Which “activity change, negative = growth inhibition” value does the source give for `CCOC(=O)c1cc2c(=O)n3ccccc3nc2n(CC2CCCO2)c1=NC(=O)c1ccc(C(C)(C)C)cc1` (stereo unspecified) here?
Answer: The value was -2.39%.

Question: With `S=c1[nH]nc(NCCc2ccccc2)s1` as the compound, how does the “activity change, negative = growth inhibition” value read?
Answer: The value was -27.9%.

Question: With `O=C(NN1C(=O)C2C(C1=O)C1C=CC2C12CC2)c1ccccc1Cl` (stereo unspecified) as the compound, how does the “activity change, negative = growth inhibition” value read?
Answer: Its value is -12.7%.

Question: With `Cc1ccc(S(=O)(=O)N2CCOCC2)cc1C(=O)NC(=S)N(Cc1ccccc1)C(C)C` as the compound, how does the “activity change, negative = growth inhibition” value read?
Answer: Its value is -7.61%.

Question: For `CC(=NCc1ccco1)C1=C(O)c2ccccc2C1=O`, which “activity change, negative = growth inhibition” value is on record?
Answer: Its value is -22.6%.

Question: Which “activity change, negative = growth inhibition” value does the source give for `CN1CCN(S(=O)(=O)c2ccc3[nH]cc(C(=O)O)c(=O)c3c2)CC1` here?
Answer: The value was -1.96%.

Question: Which Potency does the source give for `COC(=O)COc1cccc2c(=O)n(CC(=O)NCc3ccccc3)ccc12` here?
Answer: The Potency was 2.06 µM (active).

Question: Which “activity change, negative = growth inhibition” value does the source give for `COc1ccc(OC)c(C(=O)CSc2nnc(-c3cccs3)o2)c1` here?
Answer: The value was -23.3%.

Question: Which Potency does the source give for `COc1ccc(OC)c(CCNC(=O)CCCn2c(=O)c3cccn3c3cccnc32)c1` here?
Answer: The Potency was 20.6 µM (active).

Question: With `CN(Cc1ccc(F)cc1)C(=O)COc1ccc2ccccc2c1` as the compound, how does the “activity change, negative = growth inhibition” value read?
Answer: The value was -15.6%.

Question: For `CCc1nnc(NC(=O)CSc2nc(SC)ns2)s1`, which “activity change, negative = growth inhibition” value is on record?
Answer: Its value is -24.6%.

Question: For `COc1ccc(C(=O)N(C)CC(O)c2ccccc2)cc1OC1CCN(C(C)=O)CC1` (stereo unspecified), which “activity change, negative = growth inhibition” value is on record?
Answer: The value was 18.6%.
